Source: PubChem BioAssay
hcDAF12 agonist = H. contortus DAF-12 activation, primary screen. actives 1.4% (n = 370,000). AID 652067. HEK293 hcDAF-12 lit1-tk-luc reporter, luminescence; 0% DMSO, 100% Δ7-dafachronic acid. activation, % at 6.8 µM;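 active = activation above the mean of all tested compounds plus 3 SD, cut at about 5.5% in these data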
hgDAF12 agonist = agonists of H. glycines DAF-12 nuclear receptor | HEK293 GAL4-hgDAF12 UAS-luciferase reporter, agonist luminescence; normalized to butyrate control | AID 687014 | actives 1.8% (n = 370,000) | activation, % at 6.8 µM;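 active = activation above a cutoff set at the mean of all screened compounds plus 3 SD, cut at about 10% in these data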
DAX1 StAR inh = DAX1 (NR0B1) inhibition, primary screen; actives 1.1% (n = 370,000); AID 652010; HEK293T StAR-luciferase reporter, SF-1/DAX-1 repression relief; inhibition, % at 6.8 µM;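 active = inhibition above the mean over all tested compounds plus 3 SD, cut at about 3.6% in these data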;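 also: higher inhibition means more luminescence from relief of DAX-1 repression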
ssDAF-12 act = activates DAF-12 receptor from parasite S. stercoralis. HEK293 ssDAF-12/GRIP1 lit1-tk-luc reporter, luminescence; % of 3 µM dafachronic acid response. activation, % at 6.8 µM. actives 1% (n = 370,000). AID 652126;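 active = activation above the mean over all tested compounds plus 3 SD, cut at about 0.9% in these data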
esBAF inh = blocks esBAF chromatin remodeling in mouse ES cells; actives 2% (n = 350,000); reporter increase, % at 12.5 µM; AID 602393; Bmi1-luciferase knock-in reporter, 24 h; 100% = twice the neutral-well signal; in the data active = activation above about 40%; inconclusive = no clear call, values can overlap the other calls;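 also: a rise in the Bmi1 reporter signal indicates esBAF inhibition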
Wnt act = Wnt/beta-catenin pathway activation; Wnt/beta-catenin reporter cell assay, activator, plate reader; activation, % at 9.35 µM; actives 1.2% (n = 300,000); in the data active = activation above about 30%, passing the limit was not always enough; inconclusive = no clear call, values can overlap the other calls
LXR ag = counter-screen for hcDAF-12 agonists: agonists of human LXR-beta; shares compounds with hcDAF12 agonist; HEK293 Gal4-LXR tk-luc reporter, luminescence, 24 h; normalized: DMSO 0%, positive control 100%; activation, % at 6.8 µM; 3,400 tested, under 10 active; AID 743027;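 active = mean percent activation of the reporter above a cutoff set as the average over tested compounds plus their standard deviation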
Target sequence (P55055 whole entry, looked up, the tested form may be a part): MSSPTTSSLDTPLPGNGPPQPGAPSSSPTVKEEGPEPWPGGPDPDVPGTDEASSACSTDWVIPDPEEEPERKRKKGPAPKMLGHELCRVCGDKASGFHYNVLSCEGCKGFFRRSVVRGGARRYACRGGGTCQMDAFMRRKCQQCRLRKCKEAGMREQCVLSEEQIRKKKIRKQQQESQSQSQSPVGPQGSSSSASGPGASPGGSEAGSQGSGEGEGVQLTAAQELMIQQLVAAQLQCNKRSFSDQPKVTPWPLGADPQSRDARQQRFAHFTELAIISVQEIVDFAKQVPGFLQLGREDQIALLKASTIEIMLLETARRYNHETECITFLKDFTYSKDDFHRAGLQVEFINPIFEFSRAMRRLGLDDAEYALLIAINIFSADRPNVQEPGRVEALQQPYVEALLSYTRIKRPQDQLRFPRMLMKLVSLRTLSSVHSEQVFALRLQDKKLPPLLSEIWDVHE
hcDAF12 conf = confirmation of H. contortus DAF-12 agonists | shares compounds with hcDAF12 agonist | actives 61% (n = 3,400) | HEK293 hcDAF-12 lit1-tk-luc reporter, luminescence; % of Δ7-dafachronic acid response | activation, % at 6.8 µM | AID 743032;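 active = mean activation across triplicate tests above the threshold derived from the earlier primary screen, cut at about 5.5% in these data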
Numbers stand for hits; - = inactive; ? = inconclusive; . = no result shown. Most compounds without a hit are left out; they make up all but 4.2% or so of the library.

SMILES | hcDAF12 agonist | hgDAF12 agonist | DAX1 StAR inh | ssDAF-12 act | esBAF inh | Wnt act | LXR ag | hcDAF12 conf
CCC(=O)N1C[C@@H](C)[C@@H](OC)CN(C)C(=O)c2ccc(NC(=O)C3CCOCC3)cc2OC[C@H]1C | . | . | . | . | - | . | . | .
COc1ccc(/C=C2\Oc3ccccc3C2=O)cc1 | 7.2 | 10.4 | - | - | - | - | - | -
c1ccc(Cc2nc(-c3ccccn3)no2)cc1 | - | - | - | - | - | - | . | .
CC(=O)Nc1ccc2ccccc2c1 | . | . | . | . | - | . | . | .
COc1ccccc1C1CC(c2cccs2)=NN1C(=O)CCC(=O)O (stereo unspecified) | 7.0 | - | - | - | - | - | - | -
COCCNC(=O)C[C@@H]1C[C@@H]2c3cc(NS(C)(=O)=O)ccc3O[C@@H]2[C@H](CO)O1 | . | . | . | . | - | . | . | .
CCNC(=O)C[C@H]1CC[C@@H]2[C@@H](COc3ccc(NC(=O)Nc4cccc(OC)c4)cc3C(=O)N2C)O1 | . | . | . | . | - | . | . | .
Oc1ccc(Nc2nc(-c3cccnc3)cs2)cc1 | . | . | . | . | - | . | . | .
C[C@H](CO)N1C[C@H](C)[C@H](CN(C)C(=O)Nc2ccccc2)Oc2ncc(Br)cc2C1=O | . | . | . | . | - | . | . | .
C[C@@H]1CN([C@@H](C)CO)C(=O)c2cc(NS(=O)(=O)c3cccs3)ccc2O[C@@H](C)CCCCO[C@H]1CN(C)C(=O)Cc1ccccc1 | . | . | . | . | - | . | . | .
C[C@@H]1CN([C@@H](C)CO)C(=O)c2cc(NS(=O)(=O)c3cn(C)cn3)ccc2O[C@@H]1CN(C)S(C)(=O)=O | . | . | . | . | - | . | . | .
O=C(Nc1ccc(Cl)cc1Cl)c1ccc(-c2ccccc2)cc1 | - | - | - | - | . | - | . | .
COc1ccc(/C=N/N2C(C)CCCC2C)cc1O (stereo unspecified) | 8.1 | - | - | 0.9 | - | - | - | 7.4
COc1cccc(/C=N/Nc2ccccc2C(=O)O)c1O | 7.8 | - | - | 1.4 | - | 35 | - | 11
C[C@H](CO)N1C[C@H](C)[C@@H](CN(C)C(=O)Nc2ccc3c(c2)OCO3)Oc2ncc(-c3cccnc3)cc2C1=O | . | . | . | . | - | . | . | .
C[C@H]1CN([C@@H](C)CO)C(=O)Cc2cc(NC(=O)CCC(F)(F)F)ccc2O[C@H]1CN(C)S(=O)(=O)c1ccccc1 | . | . | . | . | - | . | . | .
Cc1csc(SCC(=O)NC(=O)c2ccccc2)n1 | - | - | - | - | - | - | . | .
Cc1ccc(S(=O)(=O)N[C@@H]2CC[C@H](CCNC(=O)C3CCC3)O[C@@H]2CO)cc1 | . | . | . | . | - | . | . | .
Cc1ccc(S(=O)(=O)Nc2ccc3c(c2)CC(=O)N([C@@H](C)CO)C[C@H](C)[C@H](CN(C)C(=O)NC(C)C)O3)cc1 | . | . | . | . | - | . | . | .
Cc1cc(C)n2nc(-c3ccsc3-n3c(C)ccc3C)cc2n1 | - | - | - | - | - | - | . | .
O=C(CSc1ccccn1)Nc1ccc2c(c1)C(=O)c1ccccc1C2=O | 6.8 | - | - | - | . | . | - | -
Cc1ccc(S(=O)(=O)Nc2ccc3c(c2)C(=O)N([C@H](C)CO)C[C@@H](C)[C@H](CN(C)C(=O)Nc2c(C)noc2C)O3)cc1 | . | . | . | . | - | . | . | .
C[C@@H]1CN([C@@H](C)CO)C(=O)c2cc(NC(=O)Nc3ccc(F)cc3)ccc2O[C@H]1CN(C)C(=O)Nc1ccccc1 | . | . | . | . | - | . | . | .
O=C(c1ccc(-c2ccc([N+](=O)[O-])cc2)o1)N1CCCCC1 | 8.4 | 17 | - | - | . | 75 | - | -
COc1ccccc1Cc1c(-c2ccc(C)cc2)nc2cc(C)c(Br)c(C)n12 | 9.9 | 12 | - | 1.9 | . | - | - | 11
SMILES | hcDAF12 agonist | hgDAF12 agonist | DAX1 StAR inh | ssDAF-12 act | esBAF inh | Wnt act | LXR ag | hcDAF12 conf
CCNC(=O)C[C@@H]1CC[C@@H]2[C@H](COc3ccc(NC(=O)Nc4ccccc4OC)cc3C(=O)N2C)O1 | . | . | . | . | - | . | . | .
Cc1ccc(-c2nnn3c2nc(NC(C)C)c2ccccc23)cc1 | 6.8 | - | - | - | - | - | - | -
O=C(C[C@H]1CC[C@H]2[C@@H](COC[C@@H](O)CN2Cc2ccc(Oc3ccccc3)cc2)O1)N1CCCCC1 | . | . | . | . | - | . | . | .
COc1ccc(Cl)cc1NC(=O)c1[nH]nc(OC)c1[N+](=O)[O-] | 6.7 | - | - | - | . | - | - | -
COCC(=O)N(C)C[C@H]1Oc2cc(-c3ccccc3F)ccc2S(=O)(=O)N([C@H](C)CO)C[C@H]1C | . | . | . | . | - | . | . | .
O=C(Nn1cnnc1)c1cc(-c2ccccn2)nc2ccccc12 | 11 | - | - | 1.3 | - | . | - | -
CNc1nc(-c2ccccc2)[n+](-c2ccc(C)cc2)s1 | 11 | - | - | 1.1 | . | . | - | -
CCC(=O)N1[C@@H]2CN(C(=O)c3ccccc3F)c3ccccc3[C@@H]2[C@@H]1CO | . | . | . | . | - | . | . | .
COc1ccc2oc(=O)c(/C(C)=N/Nc3nc(-c4cc(C)ccc4C)cs3)cc2c1 | 6.7 | - | - | - | . | - | - | -
Fc1cccc(F)c1/C=N/Nc1ccccn1 | 7.1 | 13 | - | 1.5 | . | - | - | 10
Cc1cc(NC(=O)c2cc(-c3ccccc3C)nc3ccccc23)no1 | - | - | - | - | . | - | . | .
C[C@@H]1CCCCO[C@@H](CN(C)C(=O)c2ccncc2)[C@H](C)CN([C@H](C)CO)C(=O)c2cc(NS(=O)(=O)c3ccc(F)cc3)ccc2O1 | . | . | . | . | - | . | . | .
Cc1cc2ccccn2c1C(=O)Nc1ccccc1 | 9.7 | - | - | 1.0 | . | - | - | 9.6
O=C(Nc1ccc2c(c1)OCO2)c1ccc(Br)c(S(=O)(=O)N2CCCC2)c1 | - | - | - | - | - | - | . | .
COc1ccc(NC(=O)Nc2ccc3c(c2)C(=O)N([C@H](C)CO)C[C@@H](C)[C@H](CN(C)S(=O)(=O)c2ccccc2)OCCCC[C@@H](C)O3)cc1 | . | . | . | . | - | . | . | .
C/C(=N\Nc1nc2c(s1)CCCC2)c1ccccc1 | 7.4 | - | - | 1.4 | 47 | - | - | 11
C(=N\Nc1nncc2ccccc12)/c1ccccc1 | 7.7 | - | - | - | - | 38.3 | - | 13.6
COC(=O)c1ccc(OCC(=O)c2ccccc2)cc1 | 9.0 | 11 | - | 1.3 | . | - | - | -
CC(C)c1ccc2c(c1)[C@H]1OCC[C@H]1[C@@H](c1cccs1)N2 | 14 | - | - | - | . | . | - | -
CC(C)=NNc1nc(-c2ccccc2)cs1 | 7.2 | - | - | - | . | - | - | -
COCC(=O)N1CC[C@H]2[C@H](CO)Nc3ccc(C#Cc4ccccc4)cc3[C@H]21 | . | . | . | . | - | . | . | .
CCCNC(=O)C[C@@H]1CC[C@H]2[C@@H](COC[C@@H](O)CN2C(=O)C2CCOCC2)O1 | . | . | . | . | - | . | . | .
CSc1nc2ccc(NC(=O)c3ccc(=O)n(C)n3)cc2s1 | - | - | - | - | . | - | . | .
Cc1cc2nc(-c3ccc(Cl)cc3)c(Cc3ccsc3)n2c(C)c1Br | 6.8 | - | - | 0.9 | . | - | - | -
Nc1nc2ccc(C(=O)Nc3ccccc3)cc2s1 | 11 | 11 | - | 1.9 | 51 | . | - | 7.7
